According to PubChem BioAssay AID488815 (Broad Institute, 2010):
Results with a measured potency or affinity are listed apart. Results filed as inconclusive are left out. Active and inactive are the calls of the source. The rule behind the calls is not given here.

The compounds below were run against CAAX prenyl protease 1 (Saccharomyces cerevisiae (strain ATCC 204508 / S288c)) (UniProt P47154) (assay: Ste24 protease inhibitors, dose response, biochemical, S. cerevisiae, plate reader, cherry-pick (AID 488815)). Conditions: yeast Ste24 protease activity; series mostly up to 10 µM.
CAAX prenyl protease 1 (Saccharomyces cerevisiae (strain ATCC 204508 / S288c)), sequence (P47154 whole entry, looked up): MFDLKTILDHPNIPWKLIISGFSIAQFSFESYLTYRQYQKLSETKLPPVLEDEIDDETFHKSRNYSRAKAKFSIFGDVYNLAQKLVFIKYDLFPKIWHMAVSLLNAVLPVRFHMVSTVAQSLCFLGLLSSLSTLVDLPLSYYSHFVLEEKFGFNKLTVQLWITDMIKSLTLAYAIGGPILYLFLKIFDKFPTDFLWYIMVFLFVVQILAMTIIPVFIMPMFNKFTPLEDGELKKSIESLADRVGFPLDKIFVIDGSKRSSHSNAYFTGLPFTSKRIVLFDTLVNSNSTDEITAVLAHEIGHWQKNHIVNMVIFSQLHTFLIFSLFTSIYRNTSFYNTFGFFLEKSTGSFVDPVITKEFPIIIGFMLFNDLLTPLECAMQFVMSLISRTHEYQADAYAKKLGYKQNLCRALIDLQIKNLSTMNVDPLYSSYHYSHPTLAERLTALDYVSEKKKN

outcome, inactive:
COc1ccccc1/C=C/C=N/NC(=O)CN1CCN(S(=O)(=O)c2ccc(C)cc2)CC1, Cc1cc(C)n(Cc2ccc(NC(=O)c3ccc(COc4ccccc4Br)cc3)cc2)n1, O=C(CCNC(=O)N1CC(=O)Nc2ccccc21)NCCc1cccc(F)c1, Cc1cc(Cl)c2oc(C(=O)N3CCN(C(=O)c4ccco4)CC3)c(C)c2c1, O=C(O)CCC(=O)c1ccc(-c2ccccc2)cc1, Clc1cccc(CN2CCc3c([nH]c4ccccc34)C2)c1Cl, CC1CCN(C(=O)c2cc3nc(-c4ccccc4)cc(-c4ccccc4)n3n2)CC1, CC(C)(C)C(=O)C[n+]1ccc(C(N)=O)cc1, Cc1cc(C)n2nc(CC(=O)NNC(=O)c3ccc(N(C)C)cc3)nc2n1, N#Cc1c(OCC(=O)c2ccccc2)nc2c(c1-c1ccco1)CCc1ccccc1-2, CC(=O)Nc1ccc(Cl)cc1C1COC(=O)C1=N (configuration not stated), COc1ccccc1NC(=O)CN(c1ccc(C23CC4CC(CC(C4)C2)C3)cc1)S(C)(=O)=O, CCN1CCN(CC(O)COc2ccc3c(C)cc(=O)oc3c2)CC1 (configuration not stated), CC(C)N1CCN(S(=O)(=O)c2ccc3ccccc3c2)CC1, COc1ccc(-n2c(SCc3ccc([N+](=O)[O-])cc3)nnc2-c2ccc(C)cc2)cc1, Cc1ccc(NC(=O)CCc2ccc(S(=O)(=O)NC3CCCCC3)cc2)cc1, COc1cc(-c2nc3ccccn3c2/N=C/c2cccc(OC)c2O)ccc1O
